PubChem BioAssay (NCI)
This is part of a sample that, as a whole, favours compounds with a hit. Of some 83,000 tested, about 20% had one in any assay.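 The endpoint reported here, percent growth, reads 100 for growth as untreated, 0 for no net growth and -100 for all cells dead.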 The source made the active and inactive calls. How the source made its calls: active means growth percent below 10; inactive means the rest.

Experiments:
Experiment in all cases: NCI-60 one-dose screen, 48 h (100 = growth as untreated, 0 = no growth, -100 = all killed)
Conditions in all cases: 10 µM unless noted
T-47D breast = tested on: T-47D breast
BT-549 breast = tested on: BT-549 breast
MDA-MB-435 melanoma = tested on: MDA-MB-435 melanoma
SW-620 colon = tested on: SW-620 colon
MCF7 breast = tested on: MCF7 breast
HCT-116 colon = tested on: HCT-116 colon
HCC-2998 colon = tested on: HCC-2998 colon
KM12 colon = tested on: KM12 colon

Measured: growth

CNc1nc(C)c(-c2nc(Nc3cccc(S(N)(=O)=O)c3)ncc2F)s1
active: T-47D breast -2.75% | BT-549 breast -17.1% | SW-620 colon 8% | MCF7 breast 1.33% | HCT-116 colon 5.28% | HCC-2998 colon 2.96% | KM12 colon 5.25%
inactive: MDA-MB-435 melanoma 17.6%

CSc1nc2sc3c(c2c(=O)n1-c1ccc(C(C)C)cc1)CCC(=O)C3
active: T-47D breast -48.3% | BT-549 breast 3.97% | MDA-MB-435 melanoma -6.88% | SW-620 colon -30.3% | HCT-116 colon 2.14% | KM12 colon -42%
inactive: MCF7 breast 16% | HCC-2998 colon 16.5%

Cn1cc(-c2ccc(-c3cn(C)c4ncccc34)[nH]2)c2cccnc21
active: T-47D breast -29.1% | BT-549 breast -12%
inactive: MDA-MB-435 melanoma 86.6% | SW-620 colon 24% | MCF7 breast 75.2% | HCT-116 colon 67.3% | HCC-2998 colon 33.3% | KM12 colon 14.6%

COc1ccc(C2Nc3ccccc3-n3cccc32)cc1 (configuration not stated)
inactive: T-47D breast 84.2% | BT-549 breast 97.1% | MDA-MB-435 melanoma 103% | SW-620 colon 100% | MCF7 breast 95.7% | HCT-116 colon 94% | HCC-2998 colon 103% | KM12 colon 98.7%

Cc1nc2sc(C(=O)Nc3cccc4c3OCCO4)c(N)c2cc1C(C)O (configuration not stated)
inactive: BT-549 breast 56.1% | SW-620 colon 22.4% | MCF7 breast 11.2% | HCT-116 colon 31.3% | HCC-2998 colon 66.5% | KM12 colon 20.7%
active: T-47D breast -13.2% | MDA-MB-435 melanoma -39.2%

CCN(CC)CCCC(C)Nc1ccnc2c(OC)cccc12 (configuration not stated)
inactive: T-47D breast 119% | BT-549 breast 118% | MDA-MB-435 melanoma 118% | SW-620 colon 115% | MCF7 breast 101% | HCT-116 colon 112% | HCC-2998 colon 115% | KM12 colon 113%

CC[C@H](Nc1cc(C)nc(N)n1)c1nc2cccc(NCc3ccc(C(=O)NO)cc3)c2c(=O)n1-c1ccccc1
inactive: T-47D breast 18.7% | BT-549 breast 49.1% | MCF7 breast 24.7% | HCC-2998 colon 19.9% | KM12 colon 13.1%
active: MDA-MB-435 melanoma -15% | SW-620 colon -10.8% | HCT-116 colon -18.7%

CCOC(=O)C(C#N)C1CCCCC1 (configuration not stated)
inactive: T-47D breast 91.1% | BT-549 breast 90.1% | MDA-MB-435 melanoma 97.6% | SW-620 colon 106% | MCF7 breast 123% | HCT-116 colon 99.4% | HCC-2998 colon 102% | KM12 colon 107%

C[C@H](CCC(=O)O)[C@H]1CC[C@H]2[C@@H]3CC[C@@H]4/C(=C\c5ccco5)C(=O)/C(=C\c5ccco5)C[C@]4(C)[C@H]3CC[C@]12C
inactive: T-47D breast 55.6% | BT-549 breast 52.9% | MDA-MB-435 melanoma 37.1% | SW-620 colon 27.4% | MCF7 breast 32.5% | HCT-116 colon 21.8% | HCC-2998 colon 92.8% | KM12 colon 74.5%

CC/C(=C(\c1ccc(O)cc1)c1ccc(OCCN(C)CCN(C)C(=O)CCCCC(=O)c2c(C)[nH]c(/C=C3\N=C(c4ccc[nH]4)C=C3OC)c2C)cc1)c1ccccc1
inactive: T-47D breast 62.4% | BT-549 breast 91.5% | MDA-MB-435 melanoma 88% | SW-620 colon 88% | MCF7 breast 41.3% | HCT-116 colon 56.3% | HCC-2998 colon 97% | KM12 colon 68.6%

COc1ccc(CN2C(=O)/C(=C\c3cc(OC)c(OC)c(OC)c3)c3cc(OC)ccc32)cc1
active: T-47D breast -0.59% | MDA-MB-435 melanoma -0.0336% | SW-620 colon -64.1% | MCF7 breast 7.67% | HCT-116 colon -79.6% | KM12 colon -86%
inactive: BT-549 breast 27.1% | HCC-2998 colon 74.1%

CCc1ccccc1NC(=O)c1sc2nc3c(cc2c1N)C(=O)CCC3
inactive: T-47D breast 23.2% | BT-549 breast 48% | SW-620 colon 25.7% | HCT-116 colon 26.1% | HCC-2998 colon 24% | KM12 colon 25.4%
active: MDA-MB-435 melanoma -56.6% | MCF7 breast 8.92%

COC1=CC(=O)C(OC)=C(OC)C1=O
inactive: T-47D breast 97% | BT-549 breast 101% | MDA-MB-435 melanoma 97.5% | SW-620 colon 101% | MCF7 breast 90.6% | HCT-116 colon 92.3% | HCC-2998 colon 117% | KM12 colon 110%

C=C1CCC2C3(C)COC(c4ccc(SC)cc4)OC3CCC2(C)C1C/C=C1/C(=O)OCC1O (configuration not stated)
inactive: T-47D breast 23.6% | BT-549 breast 64.6% | MDA-MB-435 melanoma 61.3% | SW-620 colon 10.6% | MCF7 breast 27.7% | HCT-116 colon 11.2% | HCC-2998 colon 90.5% | KM12 colon 44.3%

CCN(CC)Cc1cc(Nc2c3ccc(Cl)cc3nc3c(C)cccc23)ccc1O
active: T-47D breast -70.5% | BT-549 breast -54.3% | MDA-MB-435 melanoma -89.6% | SW-620 colon -14% | MCF7 breast -61.6% | HCT-116 colon -73.2% | HCC-2998 colon -95% | KM12 colon -45.4%

CCN1CCN(Cc2ccc(NC(=O)Nc3nc4ccc(Oc5ccnc(C(=O)NC)c5)cc4s3)cc2C(F)(F)F)CC1
active: T-47D breast -27.9% | BT-549 breast -69.1% | MDA-MB-435 melanoma -36.5% | SW-620 colon -52.7% | MCF7 breast -39.3% | HCT-116 colon -66.1% | HCC-2998 colon -33.6% | KM12 colon -61.6%

CC(=O)C1=C(O)C=C2Oc3c(C(=O)/C=C/c4cc(Cl)cc(Cl)c4)c(O)c(C)c(O)c3[C@]2(C)C1=O
active: T-47D breast -24.4% | BT-549 breast -19.9% | MDA-MB-435 melanoma -42.2% | SW-620 colon 0.897% | MCF7 breast -10.6% | HCT-116 colon -15.9% | HCC-2998 colon -46.9% | KM12 colon -6.77%

COc1ccc(C/C(C)=C(\c2ccc(OCCN3CCCCCC3)cc2)c2ccc(OC(=O)C3CCCCC3)cc2)cc1
inactive: T-47D breast 38.1% | BT-549 breast 83.7% | MDA-MB-435 melanoma 68.8% | SW-620 colon 64.8% | MCF7 breast 29.3% | HCT-116 colon 38.5% | HCC-2998 colon 56.9% | KM12 colon 63.1%

CCOC(=O)c1ccc2c(c1)nc(/C=C/c1ccc(Cl)cc1)n2-c1cc(C(C)(C)C)[nH]n1
inactive: T-47D breast 56.2% | BT-549 breast 57.4% | MDA-MB-435 melanoma 62.7% | SW-620 colon 64.9% | MCF7 breast 42.4% | HCT-116 colon 52% | HCC-2998 colon 88.4% | KM12 colon 54%

CN[C@@]12CC3(C=CC(=O)C=C3)O[C@]1(Cc1ccc(OC)cc1)N(C)C(=O)N2
active: HCT-116 colon 4.01%
inactive: T-47D breast 47.8% | BT-549 breast 44.3% | MDA-MB-435 melanoma 31.4% | SW-620 colon 24.6% | MCF7 breast 16.4% | HCC-2998 colon 100% | KM12 colon 98.2%

CCN(CC)CCCNc1cccc2c(SCc3ccccc3)ccnc12
active: MDA-MB-435 melanoma -27.9%
inactive: T-47D breast 103% | BT-549 breast 74.8% | SW-620 colon 55% | MCF7 breast 98.6% | HCT-116 colon 75% | HCC-2998 colon 25.4% | KM12 colon 34%

Nc1ccc2c(c1)C(=O)NC2=O
inactive: T-47D breast 93.5% | BT-549 breast 117% | MDA-MB-435 melanoma 92.2% | SW-620 colon 94.8% | MCF7 breast 96.5% | HCT-116 colon 97.8% | HCC-2998 colon 95.2% | KM12 colon 98.8%

CCCCCCCCCCCCCCCCCCNC(=O)[C@H]1CSC(c2ccc(OC)c(F)c2)N1 (some centres not stated)
active: T-47D breast -62.5% | BT-549 breast -60.2% | MDA-MB-435 melanoma -83% | SW-620 colon -60.2% | MCF7 breast -67.9% | HCT-116 colon -72.7% | HCC-2998 colon -57.5% | KM12 colon -50.2%

COC1/C=C\OC2(C)Oc3c(C)c(O)c4c(O)c(c(CN(C)CCO)c(O)c4c3C2=O)NC(=O)/C(C)=C\C=C/C(C)C(O)C(C)C(O)C(C)C(OC(C)=O)C1C (configuration not stated)
inactive: T-47D breast 89.3% | BT-549 breast 105% | MDA-MB-435 melanoma 111% | SW-620 colon 105% | MCF7 breast 91.6% | HCT-116 colon 107% | HCC-2998 colon 121% | KM12 colon 106%

CC(C)(C)n1cc(-c2ccnc(NCCCNS(=O)(=O)c3cccc4ccccc34)c2)c(-c2cccc(O)c2)n1
inactive: BT-549 breast 39.8% | MDA-MB-435 melanoma 36.4% | SW-620 colon 16.3% | MCF7 breast 11.5% | HCT-116 colon 29.4% | KM12 colon 14.3%
active: T-47D breast 7.41% | HCC-2998 colon -49.4%

CCCCCCCCCCNC(=O)CCl
inactive: T-47D breast 41.1% | BT-549 breast 49% | MDA-MB-435 melanoma 89.6% | SW-620 colon 93.3% | MCF7 breast 74.5% | HCT-116 colon 69.3% | HCC-2998 colon 84.4% | KM12 colon 67.4%

OCCNCCNc1c2ccccc2nc2ccccc12
inactive: T-47D breast 39.6% | BT-549 breast 103% | MDA-MB-435 melanoma 89.4% | SW-620 colon 59.5% | MCF7 breast 23.4% | HCT-116 colon 37.7% | HCC-2998 colon 52.6% | KM12 colon 55.6%

O=C(Nc1ccc(CN2CCOCC2)cc1)c1[nH]ncc1Nc1ncnc2sccc12
inactive: T-47D breast 17.5% | MDA-MB-435 melanoma 18.1%
active: BT-549 breast -8.71% | SW-620 colon 5.35% | MCF7 breast 8.76% | HCT-116 colon 6.07% | HCC-2998 colon -9.48% | KM12 colon 0.0776%

C=C1CCC2C3(C)COC(c4ccc(OC)cc4Br)OC3CCC2(C)C1/C=C/C1=CCOC1=O (configuration not stated)
inactive: T-47D breast 41.3% | BT-549 breast 73.8% | MDA-MB-435 melanoma 93.7% | SW-620 colon 84% | MCF7 breast 60.7% | HCT-116 colon 53.9% | HCC-2998 colon 57.9% | KM12 colon 83.4%
